Measured values published in PubChem BioAssay AID1159580 (chemical genetic matrix, 2015).
Out of some 5,500 compounds screened, about 2,000 (36%) were called active. Inconclusive results (about 18%) are left out. Rule as the data show it: active = normalized growth mostly below about 0.91 (no sharp cut-off); inconclusive = no clear call, values can overlap the other calls; inactive = mostly above about 0.92. Some of the results follow.

Test: chemical genetic growth profiling, strain panel (AID 1159580);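 also: tested at 20 µM; growth read once vehicle control cultures reached saturation at 30 °C; 1 = growth at the plate median or of vehicle wells; lower values mean less growth of the strain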
Conditions: growth OD

Measured: normalized growth

Cc1cc(=O)n(-c2ccccc2)n1C
inactive: S. cerevisiae deletion strains, locus YJR066W, strain TOR1, hits give low values 0.984 | S. cerevisiae deletion strains, locus YJR075W, strain HOC1, hits give low values 1 | S. cerevisiae deletion strains, locus YKL009W, strain mrt4, hits give low values 1 | S. cerevisiae deletion strains, locus YKL068W, hits give low values 1 | S. cerevisiae deletion strains, locus YKL085W, strain MDH1 (second series), hits give low values 0.987 | S. cerevisiae deletion strains, locus YKL085W, strain MDH1, hits give low values 0.987 | S. cerevisiae deletion strains, locus YKL160W, strain elf1, hits give low values 0.936 | S. cerevisiae deletion strains, locus YKR001C, strain vps1, hits give low values 1.02 | S. cerevisiae deletion strains, locus YKR026C, strain gcn3, hits give low values 1 | S. cerevisiae deletion strains, locus YKR091W, strain srl3, hits give low values 0.99 | S. cerevisiae deletion strains, locus YLL001W, strain dnm1, hits give low values 0.921 | S. cerevisiae deletion strains, locus YLL026W, hits give low values 1 | S. cerevisiae deletion strains, locus YLL041C, strain sdh2, hits give low values 0.991 | S. cerevisiae deletion strains, locus YLR027C, strain aat2, hits give low values 1 | S. cerevisiae deletion strains, locus YLR039C, strain RIC1, hits give low values 1.04 | S. cerevisiae deletion strains, locus YLR058C, strain SHM2, hits give low values 1 | S. cerevisiae deletion strains, locus YLR102C, strain apc9, hits give low values 0.991 | S. cerevisiae deletion strains, locus YLR113W, strain HOG1, hits give low values 0.981 | S. cerevisiae deletion strains, locus YLR221C, strain rsa3, hits give low values 0.976 | S. cerevisiae deletion strains, locus YLR258W, strain gsy2, hits give low values 1.07 | S. cerevisiae deletion strains, locus YLR262C, strain YPT6 (second series), hits give low values 0.967 | S. cerevisiae deletion strains, locus YLR262C, strain YPT6, hits give low values 1.07 | S. cerevisiae deletion strains, locus YLR268W, strain sec22, hits give low values 0.992 | S. cerevisiae deletion strains, locus YLR320W, strain mms22, hits give low values 0.96 | S. cerevisiae deletion strains, locus YLR330W, strain CHS5, hits give low values 1.01 | S. cerevisiae deletion strains, locus YLR342W, strain FKS1 (second series), hits give low values 1.02 | S. cerevisiae deletion strains, locus YLR342W, strain FKS1, hits give low values 0.99 | S. cerevisiae deletion strains, locus YLR357W, strain rsc2, hits give low values 0.988 | S. cerevisiae deletion strains, locus YLR370C, strain arc18, hits give low values 0.991 | S. cerevisiae deletion strains, locus YLR371W, strain rom2, hits give low values 0.987 | S. cerevisiae deletion strains, locus YLR384C, strain iki3, hits give low values 1 | S. cerevisiae deletion strains, locus YLR418C, strain cdc73, hits give low values 0.995 | S. cerevisiae deletion strains, locus YML016C, strain PPZ1, hits give low values 1.01 | S. cerevisiae deletion strains, locus YML032C, strain rad52, hits give low values 0.993 | S. cerevisiae deletion strains, locus YML120C, strain ndi1, hits give low values 0.97 | S. cerevisiae deletion strains, locus YML124C, strain tub3, hits give low values 0.984 | S. cerevisiae deletion strains, locus YMR058W, strain fet3, hits give low values 0.99 | S. cerevisiae deletion strains, locus YMR078C, strain ctf18, hits give low values 0.975 | S. cerevisiae deletion strains, locus YMR125W, strain sto1, hits give low values 0.935 | S. cerevisiae deletion strains, locus YMR129W, hits give low values 0.998 | S. cerevisiae deletion strains, locus YMR205C, strain PFK2, hits give low values 0.946 | S. cerevisiae deletion strains, locus YMR223W, strain ubp8, hits give low values 0.99 | S. cerevisiae deletion strains, locus YMR231W, strain pep5, hits give low values 0.997 | S. cerevisiae deletion strains, locus YMR307W, strain GAS1, hits give low values 1.09 | S. cerevisiae deletion strains, locus YNL067W, strain RPL9B, hits give low values 0.995 | S. cerevisiae deletion strains, locus YNL071W, strain lat1, hits give low values 0.992 | S. cerevisiae deletion strains, locus YNL128W, strain TEP1, hits give low values 1.01 | S. cerevisiae deletion strains, locus YNL153C, strain GIM3, hits give low values 0.991 | S. cerevisiae deletion strains, locus YNL183C, strain NPR1, hits give low values 0.987 | S. cerevisiae deletion strains, locus YNL209W, strain ssb2, hits give low values 0.994 | S. cerevisiae deletion strains, locus YNL233W, strain BNI4, hits give low values 0.989 | S. cerevisiae deletion strains, locus YNL248C, strain rpa49, hits give low values 0.952 | S. cerevisiae deletion strains, locus YNL250W, strain rad50, hits give low values 1 | S. cerevisiae deletion strains, locus YNL271C, strain bni1, hits give low values 0.989 | S. cerevisiae deletion strains, locus YNL298W, strain CLA4, hits give low values 1.01 | S. cerevisiae deletion strains, locus YNL307C, strain MCK1, hits give low values 0.991 | S. cerevisiae deletion strains, locus YNL322C, strain KRE1 (second series), hits give low values 0.991 | S. cerevisiae deletion strains, locus YNR049C, strain mso1, hits give low values 1 | S. cerevisiae deletion strains, locus YNR052C, strain pop2, hits give low values 0.982 | S. cerevisiae deletion strains, locus YOL006C, strain TOP1, hits give low values 0.961 | S. cerevisiae deletion strains, locus YOL012C, strain htz1 1.68 | S. cerevisiae deletion strains, locus YOL147C, strain pex11, hits give low values 0.989 | S. cerevisiae deletion strains, locus YOR001W, strain rrp6, hits give low values 1.05 | S. cerevisiae deletion strains, locus YOR061W, strain CKA2, hits give low values 1.02 | S. cerevisiae deletion strains, locus YOR069W, strain VPS5, hits give low values 1.01 | S. cerevisiae deletion strains, locus YOR070C, strain gyp1, hits give low values 0.999 | S. cerevisiae deletion strains, locus YOR080W, strain dia2, hits give low values 0.999 | S. cerevisiae deletion strains, locus YOR083W, strain WHI5, hits give low values 0.949 | S. cerevisiae deletion strains, locus YOR106W, strain vam3, hits give low values 0.957 | S. cerevisiae deletion strains, locus YOR136W, strain idh2, hits give low values 0.986 | S. cerevisiae deletion strains, locus YOR144C, strain elg1, hits give low values 0.995 | S. cerevisiae deletion strains, locus YOR184W, strain ser1, hits give low values 1.01 | S. cerevisiae deletion strains, locus YOR231W, strain MKK1, hits give low values 1.04 | S. cerevisiae deletion strains, locus YOR265W, strain rbl2, hits give low values 0.994 | S. cerevisiae deletion strains, locus YOR270C, strain vph1, hits give low values 0.964 | S. cerevisiae deletion strains, locus YOR290C, strain snf2, hits give low values 0.945 | S. cerevisiae deletion strains, locus YOR316C, strain cot1, hits give low values 0.985 | S. cerevisiae deletion strains, locus YPL051W, strain arl3, hits give low values 0.98 | S. cerevisiae deletion strains, locus YPL078C, strain atp4, hits give low values 0.936 | S. cerevisiae deletion strains, locus YPL106C, strain sse1, hits give low values 0.981 | S. cerevisiae deletion strains, locus YPL240C, strain hsp82, hits give low values 1.01 | S. cerevisiae deletion strains, locus YPL256C, strain CLN2, hits give low values 0.999 | S. cerevisiae deletion strains, locus YPR119W, strain clb2, hits give low values 0.982 | S. cerevisiae deletion strains, locus YPR141C, strain kar3, hits give low values 0.995 | S. cerevisiae deletion strains, locus YPR163C, strain tif3, hits give low values 0.992 | S. cerevisiae deletion strains, locus YPR167C, strain met16, hits give low values 0.984 | S. cerevisiae deletion strains, strain wtn01, hits give low values 0.979 | S. cerevisiae strains, strain wild type, hits give low values 1.01
